The sample as a whole holds a higher share of hits than the screen did.
Menin-MLL TR inh – menin-MLL binding inhibition, Texas Red mutant peptide. Menin + Texas Red MLL mutant peptide, fluorescence polarization. Potency, µM (titrated, usually from 61.6 µM), for inactives: top-dose FP activity change, negative = inhibition, usual class: inhibitors. O00255. 0.23% of 270,000 active. AID 1768; active = well fitted inhibition curve with a large enough effect in the polarisation, with a control signal flat, not every such curve was filed as active; inconclusive = small, poorly fitted or top-dose-only effect, or effect the other way, or a change in a side signal; inactive = no such curve, though single readings can be large or run the other way; the % refers to the polarisation; note: potency is the fitted concentration of half-maximal effect; % of control where 0% means no effect
Menin MLL FP FL – displaces fluorescein MLL peptide from human menin; Fluorescence polarization, fluorescein-MLL peptide displacement from menin; FP activity change, % at 61.4 µM; 290,000 tested, under 10 active; active = well fitted curve in the direction sought with a large enough effect in the polarisation, not every such curve was filed as active; inconclusive = small, poorly fitted or top-dose-only effect, or effect the other way, or a change in a side signal; inactive = no such curve, though single readings can be large or run the other way; the % refers to the polarisation; note: % of control where 0% means no effect
CXXC DNA block – inhibitors of human MLL CXXC domain-DNA interaction | MLL-CXXC / FITC-HOXA9 DNA fluorescence polarization | Potency, µM (titrated, usually from 115 µM), for inactives: top-dose activity change, negative = inhibition, hits mostly inhibitors | 0.037% of 290,000 active | Q03164; active = well fitted inhibition curve with a large enough effect in the polarisation, with a control signal flat, not every such curve was filed as active; inconclusive = small, poorly fitted or top-dose-only effect, or effect the other way, or a change in a side signal; inactive = no such curve, though single readings can be large or run the other way; the % refers to the polarisation; note: potency is the fitted concentration of half-maximal effect
Target sequence (Q03164 whole entry, looked up, the tested form may be a part): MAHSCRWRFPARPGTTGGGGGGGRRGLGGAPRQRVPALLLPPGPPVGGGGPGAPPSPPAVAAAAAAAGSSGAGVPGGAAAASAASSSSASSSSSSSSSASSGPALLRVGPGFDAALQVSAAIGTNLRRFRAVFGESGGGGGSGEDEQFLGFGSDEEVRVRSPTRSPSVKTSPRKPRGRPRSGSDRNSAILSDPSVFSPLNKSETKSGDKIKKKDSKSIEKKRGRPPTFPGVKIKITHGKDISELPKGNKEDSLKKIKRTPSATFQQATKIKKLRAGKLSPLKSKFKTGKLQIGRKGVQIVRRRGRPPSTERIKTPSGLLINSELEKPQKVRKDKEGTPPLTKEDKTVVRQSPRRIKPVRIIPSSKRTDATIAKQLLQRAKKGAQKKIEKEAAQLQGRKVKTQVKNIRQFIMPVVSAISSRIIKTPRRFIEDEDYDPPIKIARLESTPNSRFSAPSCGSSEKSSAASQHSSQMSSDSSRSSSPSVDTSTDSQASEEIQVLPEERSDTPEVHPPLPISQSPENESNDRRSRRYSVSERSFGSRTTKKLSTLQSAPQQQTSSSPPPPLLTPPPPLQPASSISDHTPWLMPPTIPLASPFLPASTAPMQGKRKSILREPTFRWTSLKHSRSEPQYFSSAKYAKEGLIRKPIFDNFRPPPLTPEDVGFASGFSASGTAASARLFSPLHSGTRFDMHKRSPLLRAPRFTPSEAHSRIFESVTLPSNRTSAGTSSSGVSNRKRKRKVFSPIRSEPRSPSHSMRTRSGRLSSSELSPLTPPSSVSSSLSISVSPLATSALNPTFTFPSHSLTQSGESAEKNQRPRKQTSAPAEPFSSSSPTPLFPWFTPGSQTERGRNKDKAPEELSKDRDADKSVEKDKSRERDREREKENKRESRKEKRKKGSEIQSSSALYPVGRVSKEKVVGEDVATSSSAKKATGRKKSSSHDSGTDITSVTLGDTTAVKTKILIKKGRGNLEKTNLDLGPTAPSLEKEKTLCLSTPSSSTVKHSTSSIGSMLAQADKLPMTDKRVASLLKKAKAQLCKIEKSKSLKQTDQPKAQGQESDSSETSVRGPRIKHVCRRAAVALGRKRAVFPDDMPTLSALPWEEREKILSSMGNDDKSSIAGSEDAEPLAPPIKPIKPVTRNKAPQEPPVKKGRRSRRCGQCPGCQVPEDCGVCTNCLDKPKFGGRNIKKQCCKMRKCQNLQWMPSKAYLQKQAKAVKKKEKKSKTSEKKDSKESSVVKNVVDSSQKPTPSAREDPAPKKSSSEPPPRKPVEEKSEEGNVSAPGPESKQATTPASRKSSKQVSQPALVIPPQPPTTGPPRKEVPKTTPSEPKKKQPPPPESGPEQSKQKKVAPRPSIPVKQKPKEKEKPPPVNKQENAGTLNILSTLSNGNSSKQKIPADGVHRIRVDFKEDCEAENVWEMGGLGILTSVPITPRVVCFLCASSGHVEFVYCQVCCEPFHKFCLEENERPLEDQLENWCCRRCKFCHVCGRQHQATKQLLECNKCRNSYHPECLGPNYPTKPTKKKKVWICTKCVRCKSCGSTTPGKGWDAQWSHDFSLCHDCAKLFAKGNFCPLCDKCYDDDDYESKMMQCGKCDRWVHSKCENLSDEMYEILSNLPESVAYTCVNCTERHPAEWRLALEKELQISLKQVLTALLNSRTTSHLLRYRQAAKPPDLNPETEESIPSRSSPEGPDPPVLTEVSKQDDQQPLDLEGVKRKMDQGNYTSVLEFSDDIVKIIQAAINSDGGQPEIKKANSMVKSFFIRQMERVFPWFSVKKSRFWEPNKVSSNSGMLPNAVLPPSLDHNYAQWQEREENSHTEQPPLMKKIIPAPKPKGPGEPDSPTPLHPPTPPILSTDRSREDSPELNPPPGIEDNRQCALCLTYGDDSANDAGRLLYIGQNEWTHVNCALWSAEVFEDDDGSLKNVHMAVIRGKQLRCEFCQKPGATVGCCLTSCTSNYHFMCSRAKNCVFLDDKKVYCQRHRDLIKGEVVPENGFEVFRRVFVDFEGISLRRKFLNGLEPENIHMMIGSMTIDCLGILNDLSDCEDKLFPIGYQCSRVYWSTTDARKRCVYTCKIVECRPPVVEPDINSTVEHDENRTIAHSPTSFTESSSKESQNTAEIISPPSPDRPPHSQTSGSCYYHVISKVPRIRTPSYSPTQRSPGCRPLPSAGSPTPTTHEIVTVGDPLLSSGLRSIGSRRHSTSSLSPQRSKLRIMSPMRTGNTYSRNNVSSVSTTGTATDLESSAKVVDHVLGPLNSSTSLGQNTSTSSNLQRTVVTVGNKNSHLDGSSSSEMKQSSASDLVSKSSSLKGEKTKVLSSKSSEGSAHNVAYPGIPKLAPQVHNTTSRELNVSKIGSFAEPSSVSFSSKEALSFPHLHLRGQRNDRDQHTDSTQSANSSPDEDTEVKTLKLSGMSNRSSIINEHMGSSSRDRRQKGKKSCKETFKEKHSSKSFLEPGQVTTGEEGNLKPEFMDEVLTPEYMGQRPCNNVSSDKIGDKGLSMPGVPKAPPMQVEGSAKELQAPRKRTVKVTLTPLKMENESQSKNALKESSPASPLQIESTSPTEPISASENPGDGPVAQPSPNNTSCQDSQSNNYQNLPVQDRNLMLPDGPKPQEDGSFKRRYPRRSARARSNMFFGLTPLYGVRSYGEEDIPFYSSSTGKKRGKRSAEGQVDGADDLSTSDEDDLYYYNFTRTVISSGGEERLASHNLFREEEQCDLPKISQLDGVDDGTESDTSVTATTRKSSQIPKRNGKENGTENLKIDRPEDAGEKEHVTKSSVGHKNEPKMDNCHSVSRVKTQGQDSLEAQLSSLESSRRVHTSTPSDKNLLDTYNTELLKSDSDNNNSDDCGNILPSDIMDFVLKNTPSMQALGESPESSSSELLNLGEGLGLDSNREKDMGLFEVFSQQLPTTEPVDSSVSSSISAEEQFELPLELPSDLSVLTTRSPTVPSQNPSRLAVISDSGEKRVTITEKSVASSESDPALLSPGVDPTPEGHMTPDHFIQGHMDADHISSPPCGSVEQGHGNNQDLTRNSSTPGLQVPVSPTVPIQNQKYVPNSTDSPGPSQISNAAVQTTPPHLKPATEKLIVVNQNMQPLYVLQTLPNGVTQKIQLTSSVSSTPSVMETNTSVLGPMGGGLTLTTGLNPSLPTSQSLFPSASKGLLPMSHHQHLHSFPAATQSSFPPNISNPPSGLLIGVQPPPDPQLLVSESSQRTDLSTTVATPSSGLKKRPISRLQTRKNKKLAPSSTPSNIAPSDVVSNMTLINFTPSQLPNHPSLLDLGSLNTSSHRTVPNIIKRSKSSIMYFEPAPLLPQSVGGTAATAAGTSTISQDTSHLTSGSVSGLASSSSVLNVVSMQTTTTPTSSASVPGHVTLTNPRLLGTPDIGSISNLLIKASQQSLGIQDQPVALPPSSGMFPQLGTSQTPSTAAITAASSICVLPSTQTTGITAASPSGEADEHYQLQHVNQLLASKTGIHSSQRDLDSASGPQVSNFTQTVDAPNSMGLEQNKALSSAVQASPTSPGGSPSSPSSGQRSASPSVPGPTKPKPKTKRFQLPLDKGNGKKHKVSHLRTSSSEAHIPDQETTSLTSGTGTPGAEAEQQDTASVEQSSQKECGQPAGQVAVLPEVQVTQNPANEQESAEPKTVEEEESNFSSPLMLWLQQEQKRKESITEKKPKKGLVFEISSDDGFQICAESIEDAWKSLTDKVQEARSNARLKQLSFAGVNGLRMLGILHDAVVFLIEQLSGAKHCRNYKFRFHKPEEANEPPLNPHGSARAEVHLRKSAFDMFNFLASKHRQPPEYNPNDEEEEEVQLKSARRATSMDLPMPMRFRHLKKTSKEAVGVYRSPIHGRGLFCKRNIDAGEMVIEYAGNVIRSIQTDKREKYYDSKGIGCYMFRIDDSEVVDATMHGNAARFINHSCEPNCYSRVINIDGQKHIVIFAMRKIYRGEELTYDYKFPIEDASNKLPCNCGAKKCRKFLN
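Purified MLL-CXXC (added from a 7 uM solution) was preincubated 5 min at ambient with pinned compounds in 50 mM Tris-HCl pH 7.5, 50 mM NaCl, 1 mM DTT, 0.05% BSA. Fluorescein-labeled HOX-A9 DNA (50 nM solution) followed, 30 min, then polarization read.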
MBNL1 CUG block – blocks human MBNL1 binding to CUG repeat RNA; Q9NR56; TR-FRET MBNL1-His/biotin-(CUG)12 binding, 665/545 ratio; Potency, µM (top dose mostly 57.5 µM), for the others: at the highest dose activity change, negative = inhibition, most hits filed as inhibitors; 0.036% of 280,000 active; AID 2675; active = well fitted inhibition curve with a large enough effect in the signal ratio, with a control signal flat, not every such curve was filed as active; inconclusive = small, poorly fitted or top-dose-only effect, or effect the other way, or a change in a side signal; inactive = no such curve, though single readings can be large or run the other way; the % refers to the signal ratio; note: potency is the fitted concentration of half-maximal effect; % is set by controls: 0 for no effect and ±100 for the full control effect
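TR-FRET between His-tagged MBNL1 and biotin-(CUG)12 RNA, detected with Tb anti-His antibody (0.055 ng/ul) and streptavidin-XL665 (5 nM), 60 min at room temperature. Compounds titrated 92 nM to 58 uM; 665/545 nm ratio normalized to buffer and complex controls.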
MLL CXXC Fl – inhibitors of human MLL CXXC domain-DNA interaction; 70% of 200 active; MLL CXXC-DNA binding, fluorescein FP; Potency, µM (top dose mostly 345 µM), for inactives: top-dose activity change, negative = inhibition, usual class: inhibitors; shares compounds with CXXC DNA block; note: potency is the fitted concentration of half-maximal effect; nearly all actives have a fitted effect of over 80% in size
MLL CXXC TxRed – disrupts human MLL CXXC domain binding to DNA, Texas Red. shares compounds with CXXC DNA block. MLL CXXC-DNA binding, Texas Red fluorescence polarization. Potency, µM (top dose mostly 345 µM), for inactives: top-dose activity change, negative = inhibition, hits mostly inhibitors. 40% of 200 active. AID 624161; note: potency is the fitted concentration of half-maximal effect; % is set by controls: 0 for no effect and ±100 for the full control effect; nearly all actives have a fitted effect of over 75% in size
MLL CXXC HTRF – MLL CXXC-DNA interaction inhibition, HTRF readout | shares compounds with CXXC DNA block | MLL CXXC-DNA binding, HTRF, biochemical | Potency, µM (series often up to 172 µM), for the others: at the top dose activity change, negative = inhibition, usual class: inhibitors | 30% of 210 active | AID 624162; note: % is set by controls: 0 for no effect and ±100 for the full control effect; nearly all actives have a fitted effect of over 80% in size
Active calls of the source: *; ? = inconclusive; / = not tested or not shown; [ ] = another dose, or the depositor's remark. Unless noted, calls come from the whole dose curve; as a rule, active = well fitted inhibition curve with a large enough effect; inconclusive = small, poorly fitted or top-dose-only effect; inactive = no such curve, though single readings can be large or run the other way.

SMILES	Menin-MLL TR inh	Menin MLL FP FL	CXXC DNA block	MBNL1 CUG block	MLL CXXC Fl	MLL CXXC TxRed	MLL CXXC HTRF
CC1(C)CC(=O)C(C(C2=C(O)CC(C)(C)CC2=O)c2ccc(Br)s2)C(=O)C1 (stereo not given)	24%	5	?	/	40µM*	37%	15µM*
COc1ccc(/C=C2/SC(=S)NC2=O)cc1OCc1ccccc1	?	8	?	-2%	?	22%	30%
O=C(O)c1cccc(-n2cccc2C=C2C(=O)c3ccccc3C2=O)c1	?	8	?	?	179µM*	?	25%
C/C=C\C1=C(CO)C(=O)[C@@H]2OC2C1=O (stereo not given in full)	-7%[11.7 µM]	6[11.7 µM]	/	/	/	/	/
CO[C@H](C(=O)[C@@H](O)[C@@H](C)O)C1Cc2cc3cc(O[C@H]4C[C@@H](O[C@H]5C[C@@H](O)[C@H](O)[C@@H](C)O5)[C@@H](O)[C@@H](C)O4)c(C)c(O)c3c(O)c2C(=O)[C@H]1O[C@H]1C[C@@H](O[C@H]2C[C@@H](O[C@H]3C[C@](C)(O)[C@H](O)[C@@H](C)O3)[C@H](O)[C@@H](C)O2)[C@H](O)[C@@H](C)O1 (stereo not given in full)	-8%	?	40µM*	/	26%	17%	83%
CC(C)C(=O)Nc1c(-c2ccc(Cl)cc2)c(=O)c2ccccc2n1C	23%	2	?	2%	?	-4%	0%
O=C(c1ccccc1F)N(Cc1cccnc1)Cc1cc2cc3c(cc2[nH]c1=O)OCCO3	-2%	0	-3%	-1%	/	/	/
CC(=O)Nc1ccc(-c2cc(-c3ccccc3)nc(-c3ccccc3)n2)cc1	?	7	4%	/	/	/	/
CC(=O)[C@]1(O)Cc2c(O)c3c(c(O)c2[C@@H](O[C@H]2C[C@H](N)[C@H](O)[C@H](C)O2)C1)C(=O)c1c(O)cccc1C3=O	?	?	?	/	6.3µM*	22µM*	255%
CCC(C)c1ccc(NC(=O)Nc2cccnc2)cc1 (stereo not given)	?	-6	?	-2%	-7%	?	1%
CCCCc1nc2c(c3c1C[C@H](C)OC3)CN(C(=O)COC)CC2	-8%[11.7 µM]	3[11.7 µM]	/	/	/	/	/
CC[C@@]1(O)C(=O)OCc2c1cc1n(c2=O)Cc2cc3c(CN(C)C)c(O)ccc3nc2-1	-1%	?	45µM*	/	32µM*	-5%	10%
COCC(=O)N1CCc2nc(-c3ccc(OC)cc3C)c3c(c2C1)CO[C@@H](c1ccccc1)C3	-7%[11.7 µM]	-4[11.7 µM]	/	/	/	/	/
COc1cccc2c1C(=O)c1c(O)c3c(c(O)c1C2=O)C[C@@](O)(C(C)=O)C[C@@H]3O[C@H]1C[C@H](N)[C@H](O)[C@H](C)O1	?	?	10µM*	?	5.6µM*	11µM*	376%
COCCCNC(=S)NNC(=O)c1cc(Cl)c(O)c(Cl)c1	/	-1	?	-5%	/	/	0%
COc1ccc(C2=Nn3c(nnc3-c3cc(OC)ccc3OC)SC2)c(OC)c1	-19%	-3	/	/	/	/	/
NC(C(=O)O)C(O)c1ccc(O)c(O)c1 (stereo not given)	-2%	-1	-14%	/	/	/	/
CC(=O)[C@]1(O)Cc2c(O)c3c(c(O)c2[C@@H](O[C@H]2C[C@H](N)[C@H](O)[C@H](C)O2)C1)C(=O)c1ccccc1C3=O	?	?	?	?	2µM*	100µM*	117%
CC(C)c1nnc(NC(=O)c2cc3cc(Br)ccc3oc2=O)s1	/	4	?	?	8%	-6%	34%
COCCCNc1c2c3c(cccc3[nH]c1=O)C(=O)c1ccccc1-2	32µM*	?	?	?	0.56µM*	63µM*	25%
Cc1cc(-c2ccc(N=Nc3c(S(=O)(=O)O)cc4cc(S(=O)(=O)O)cc(N)c4c3O)c(C)c2)ccc1N=Nc1c(S(=O)(=O)O)cc2cc(S(=O)(=O)O)cc(N)c2c1O	?	?	25µM*	/	5.6µM*	7.1µM*	1.5µM*
CNC(=O)c1cc(Nc2nnc(-c3ccc(C)c(S(N)(=O)=O)c3)c3ccccc23)ccc1OC	5%	0	?	?	142µM*	14%	12%
O=C(CC1SC(=O)N(c2ccccc2)C1=O)Nc1ccc(Cl)cc1 (stereo not given)	/	0	30%	/	/	/	/
COC(=O)c1ccccc1S(=O)(=O)N1CCc2nc(-c3ccc(OC)cc3C)c3c(c2C1)CO[C@@H](c1ccccc1)C3	-6%[11.7 µM]	1[11.7 µM]	/	/	/	/	/
CC[C@H](C)[C@H](N)C(=O)N[C@@H](CC(N)=O)C(=O)N1CCC[C@H]1C(=O)N[C@H](C(=O)N[C@@H](Cc1ccc(O)cc1)C(=O)N[C@@H](CCCN=C(N)N)C(=O)N[C@@H](CC(C)C)C(=O)N[C@@H](CCCN=C(N)N)C(=O)N[C@@H](Cc1ccc(O)cc1)C(N)=O)[C@@H](C)CC	5%	4	/	/	/	/	/
SMILES	Menin-MLL TR inh	Menin MLL FP FL	CXXC DNA block	MBNL1 CUG block	MLL CXXC Fl	MLL CXXC TxRed	MLL CXXC HTRF
COc1ccc(N2CCN(C(=O)c3cc(=O)c4cc(C)ccc4o3)CC2)cc1	?	3	-4%	3%	/	/	/
CC(=O)Nc1ccc(NC(=O)c2ccc(NC(=O)c3ccccc3)cc2)cc1	/	/	-5%	-5%	/	/	/
COCCCNC(=S)NNC(=S)NCCCOC	/	-1	-13%	0%	/	/	/
CC(C)OC(=O)CC(=O)c1sc2nc3c(cc2c1N)CN(C)CC3	-15%	?	13µM*	?	45µM*	?	?
CCOC(=O)/C=C(\C)Sc1cc(O)c2ccccc2c1O	/	-7	32µM*	?	?	?	19µM*
CCN(CC)c1ccc2cc(-c3nc(-c4ccc(OC)cc4)cs3)c(=O)oc2c1	21%	?	?	7%	0.45µM*	?	-5%
O=C(O)c1ccc(COc2ccccc2C=C2C(=O)c3ccccc3C2=O)cc1	27%	4	18µM*	/	18µM*	56µM*	77µM*
CCCC(=O)O[C@]1(C(=O)CCl)[C@H](C)C[C@@H]2[C@H]3CCC4=CC(=O)C=C[C@]4(C)[C@@]3(F)C(=O)C[C@@]21C	2%	-2	4%	/	/	/	/
CC[C@H](C)[C@H](NC(=O)[C@H](C)NC(=O)[C@H](CC(=O)O)NC(=O)[C@H](CO)NC(=O)[C@@H](N)Cc1cnc[nH]1)C(=O)N[C@@H](Cc1ccccc1)C(=O)N[C@H](C(=O)N[C@@H](CCC(N)=O)C(=O)N[C@@H](CCC(N)=O)C(=O)N[C@@H](Cc1ccc(O)cc1)C(=O)N[C@@H](CO)C(=O)N[C@@H](CCCCN)C(=O)N[C@@H](CC(C)C)C(=O)N[C@@H](CC(C)C)C(=O)N[C@@H](C)C(=O)N[C@@H](CCCCN)C(=O)N[C@@H](CC(C)C)C(=O)N[C@@H](C)C(=O)N[C@@H](CC(C)C)C(=O)N[C@@H](CCC(N)=O)C(=O)N[C@@H](CCCCN)C(=O)N[C@@H](Cc1ccc(O)cc1)C(=O)N[C@@H](CC(C)C)C(=O)N[C@@H](C)C(=O)N[C@@H](CO)C(=O)N[C@H](C(=O)N[C@@H](CC(C)C)C(=O)NCC(=O)N[C@@H](CO)C(=O)N[C@@H](CCCNC(=N)N)C(=O)N[C@H](C(=O)N[C@@H](CO)C(=O)N1CCC[C@H]1C(=O)N1CCC[C@H]1C(=O)N1CCC[C@H]1C(N)=O)[C@@H](C)O)[C@@H](C)CC)[C@@H](C)O	13%	1	/	/	/	/	/
CSCC[C@H](NC(=O)[C@H](CC(C)C)NC(=O)[C@H](CO)NC(=O)[C@H](CCC(=O)O)NC(=O)[C@H](CC(C)C)NC(=O)[C@H](Cc1ccc(O)cc1)NC(=O)[C@H](CCCCN)NC(=O)[C@H](CCCCN)NC(=O)[C@H](C)NC(=O)[C@H](CO)NC(=O)[C@H](CC(C)C)NC(=O)[C@H](CCC(N)=O)NC(=O)CNC(=O)[C@H](CC(C)C)NC(=O)[C@H](CC(C)C)NC(=O)[C@H](CCCCN)NC(=O)[C@H](CO)NC(=O)[C@H](Cc1ccccc1)NC(=O)[C@H](CC(=O)O)NC(=O)[C@H](CO)NC(=O)[C@@H](NC(=O)[C@H](Cc1ccccc1)NC(=O)[C@@H](NC(=O)CNC(=O)[C@H](CC(=O)O)NC(=O)[C@H](C)NC(=O)[C@@H](N)Cc1cnc[nH]1)C(C)C)[C@@H](C)O)C(N)=O	-3%	4	/	/	/	/	/
